Where “and” joins values, the source holds several entries; their conditions need not be identical. Identical values can stand only once. Hit rate of the full screen: of about 350,000 compounds, about 6,000 (1.7%) were called active. Another 5% or so got no clear call; they are omitted. Rule as the data show it: active = CPE inhibition above about 20% (passing the limit was not always enough); inconclusive = no clear call, values can overlap the other calls; tested in BHK-21 cells. This excerpt belongs to a sample that is enriched for actives.
test: inhibitors of DENV2 cytopathic effect, primary screen, cell-based, plate reader, single concentration (AID 651640); conditions: DENV2-infected cells, cytopathic effect rescue, at 9.99 µM, hits give high values;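 also: 0% = median of neutral control wells and 100% = median of positive control wells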

CPE inhibition, active:
C[C@@H]1CN([C@@H](C)CO)C(=O)Cc2cc(NC(=O)CCCCCC(=O)Nc3ccccc3N)ccc2O[C@H]1CN(C)Cc1ccc(Cl)c(Cl)c1 35.5%
CCc1nc2c(OCCc3cccc(OC)c3)cccn2c1N(C)C(=O)c1ccc(C)cc1 35.1%
Cc1ccc(S(=O)(=O)Nc2ccc3c(c2)C(=O)N([C@H](C)CO)C[C@H](C)[C@@H](CN(C)S(=O)(=O)c2cn(C)cn2)OCCCC[C@H](C)O3)cc1 39.2%
OC[C@H]1[C@H](c2ccc(-c3ccccc3F)cc2)[C@H]2CN(Cc3cncnc3)CCCCN21 45.6%
O=C(CN1CCC(O)(c2cccc(C(F)(F)F)c2)CC1)NCCc1ccccc1 24.3%
Cc1ccccc1S(=O)(=O)N1[C@H](C#N)[C@H](c2ccccc2)[C@@H]1CO 119%
O=C(NCC[C@H]1CC[C@@H](NC(=O)C2CCCCC2)[C@@H](CO)O1)c1ccc(F)cc1 50.9%
C[C@@H]1CCCCO[C@@H](CN(C)Cc2ccc(C(=O)O)cc2)[C@@H](C)CN([C@@H](C)CO)C(=O)c2cc(NC(=O)Nc3ccc(C(F)(F)F)cc3)ccc2O1 21.1%

CPE inhibition, inactive:
Cc1cc(C(=O)OCC(=O)N2c3ccccc3NC(=O)C2(C)C)c(C)n1-c1ccccc1 -1.8%
CN1c2ccc(-c3ccccc3)cc2[C@@H]2[C@@H](CCN2C(=O)c2ccccc2F)[C@@H]1CO 1.36%
C/C=C/c1ccc(C2[C@H]3CNC[C@@H]2N3C(=O)Nc2ccc(F)cc2)cc1 (stereo not given in full) 0.029% and 10.5%
CC(C)(C)OC(=O)C[C@@H]1C/C=C\C[C@@H](CC(=O)N[C@H](CO)Cc2ccccc2)C(=O)NCCOC1=O -7.88%
CNC(=O)C[C@@H]1CC[C@@H]2[C@@H](COc3ccc(NC(=O)Cc4cccs4)cc3C(=O)N2C)O1 -1.22%
O=C(N[C@@H]1CC[C@@H](CCn2cc(-c3ccccn3)nn2)O[C@@H]1CO)c1ccccc1 -2.85%
C[C@H]1CN([C@@H](C)CO)C(=O)c2cc(/C=C/c3ccccc3)cnc2O[C@H]1CN(C)Cc1cccc(C(=O)O)c1 -8.76%
COc1ccc(NC(=O)N(C)C[C@H]2Oc3c(NC(=O)Nc4cccc5ccccc45)cccc3C(=O)N([C@@H](C)CO)C[C@H]2C)cc1 18.2%
C[C@@H]1CN([C@H](C)CO)C(=O)c2cc(NC(=O)Nc3ccc4c(c3)OCO4)ccc2O[C@H]1CN(C)C(=O)Nc1ccccc1 6.05%
C[C@@H]1CN([C@H](C)CO)S(=O)(=O)c2ccc(-c3ccc(C(=O)N(C)C)cc3)cc2O[C@@H]1CN(C)C(=O)Nc1ccccc1F 2.86%
COc1ccc(-c2ccc([C@@H]3[C@@H](C#N)N(C(=O)C4CCC4)[C@@H]3CO)cc2)cc1 -14%
C[C@H](CO)N1C[C@H](C)[C@H](CN(C)C(=O)C2CCC2)Oc2ncc(C#CCc3ccccc3)cc2C1=O -7.04%
COCC#Cc1cnc2c(c1)C(=O)N([C@@H](C)CO)C[C@@H](C)[C@@H](CN(C)C(=O)Nc1ccc(OC)cc1)O2 -9.58%
COc1ccc(-c2ccc3c(c2)[C@H]2[C@H](CCN2S(=O)(=O)c2ccccc2F)[C@H](CO)N3)cc1 -28.4%
COc1ccccc1NC(=O)N1C[C@@H]2[C@H](c3ccccc31)[C@H](CO)N2CC1CCOCC1 16.7%
COc1cccc(S(=O)(=O)N(C)C[C@@H]2Oc3cc(C4=CCCCC4)ccc3S(=O)(=O)N([C@H](C)CO)C[C@H]2C)c1 2.02%
CO[C@H]1CN(C)C(=O)c2ccc(NC(=O)c3cccc(F)c3)cc2OC[C@@H](C)N(C(C)=O)C[C@@H]1C -2.36%
O=C(NCc1ccccc1)[C@H]1CCCN1C(=O)[C@H]1CCCN1C(=O)c1cc(F)cc(F)c1 -4.56%
CO[C@H]1CN(C)C(=O)c2ccc(NC(=O)C3CC3)cc2OC[C@H](C)N(Cc2ccncc2)C[C@@H]1C -0.282%
O=C(c1cnccn1)N1CC2(C1)[C@H](c1ccccc1)[C@H](CO)N2C(=O)c1ccccc1 -6.13%
O=C(c1cnc(Cl)c(Cl)c1)N1CCN(S(=O)(=O)c2ccc(F)cc2)CC1 1.53%
CCC(CC)COC(=O)C1=C(C)NC(=O)NC1c1ccc([N+](=O)[O-])cc1 (stereo not given) 4.17%
CCCC(=O)Nc1ccc2c(c1)C(=O)N(C)C[C@@H](OC)[C@H](C)CN(C(C)=O)[C@H](C)CO2 4.44%
COc1cccc(-c2ccc3n(c2=O)C[C@@H]2[C@@H](CO)[C@H](C(=O)NCC4CC4)N(C(=O)NC(C)C)[C@H]32)c1 13.2%
C/C=C/c1ccc([C@H]2[C@@H](CO)N(C(=O)NCCC)[C@H]2CN(C)C(C)=O)cc1 -22.2%
CO[C@@H]1CN(C)C(=O)c2cc(NS(=O)(=O)c3cn(C)cn3)ccc2OC[C@@H](C)N(CCC(F)(F)F)C[C@H]1C -9.32%
C[C@H](CO)N1C[C@H](C)[C@H](CN(C)C)Oc2cc(C#Cc3ccccc3F)ccc2S1(=O)=O -8.31%
C[C@@H]1CN([C@@H](C)CO)S(=O)(=O)c2ccc(C3=CCCCC3)cc2O[C@@H]1CN(C)Cc1cccc(C(=O)O)c1 0.212%
COCC(=O)Nc1ccc2c(c1)C(=O)N(C)C[C@@H](OC)[C@@H](C)CN(C(=O)c1ccccc1)[C@@H](C)CO2 0.375%
C[C@@H]1CCCCO[C@@H](CN(C)S(=O)(=O)c2ccc(F)cc2)[C@@H](C)CN([C@@H](C)CO)C(=O)c2cc(NS(=O)(=O)c3cccs3)ccc2O1 12.7%
O=C(C[C@@H]1C[C@H]2c3cc(NC(=O)NC4CCCCC4)ccc3O[C@H]2[C@H](CO)O1)NCc1ccncc1 -3.13%
C[C@@H]1CN([C@@H](C)CO)C(=O)c2cc(-c3ccccc3F)cnc2O[C@H]1CN(C)C(=O)C1CC1 -2.29%
C[C@@H]1CN([C@H](C)CO)C(=O)c2cc(NC(=O)Nc3ccc(F)cc3)ccc2O[C@@H](C)CCCCO[C@H]1CN(C)Cc1ccc(Cl)c(Cl)c1 -2.33%
O=C([C@@H]1[C@@H](CO)[C@@H]2Cn3c(ccc(-c4cncnc4)c3=O)[C@@H]2N1C(=O)C1CCC1)N1CCCCC1 -0.056%
COc1cccc(NC(=O)N[C@@H]2CC[C@H](CC(=O)Nc3ccccc3)O[C@@H]2CO)c1 3.12%
COc1ccc(-c2csc3ncnc(N4CCN(S(=O)(=O)c5cccc(F)c5)CC4)c23)cc1 5.97%
Cc1ccc(S(=O)(=O)N2C[C@]3(O)C[C@@H]4C(=O)N(c5ccccc5)C(=O)[C@@H]4C[C@]3(OC(=O)NC3CC3)C2)cc1 0.334%

Reference: PubChem BioAssay AID651640 (Broad Institute, 2012)
